PubChem BioAssay AID1851 (National Center for Advancing Translational Sciences (NCATS), 2009)
About 5,100 (32%) of roughly 16,000 compounds were called active. Another 25% or so got no clear call; they are omitted. The call rests on the fitted dose curve; in most records, active means well fitted curve in the direction sought with a large enough effect; inconclusive means small, poorly fitted or top-dose-only effect, or effect the other way; inactive means no such curve, though single readings can be large or run the other way. The list shows a part of the results.

Target: Cytochrome P450 3A4 (Homo sapiens) (UniProt P08684)
Sequence (P08684 whole entry, looked up): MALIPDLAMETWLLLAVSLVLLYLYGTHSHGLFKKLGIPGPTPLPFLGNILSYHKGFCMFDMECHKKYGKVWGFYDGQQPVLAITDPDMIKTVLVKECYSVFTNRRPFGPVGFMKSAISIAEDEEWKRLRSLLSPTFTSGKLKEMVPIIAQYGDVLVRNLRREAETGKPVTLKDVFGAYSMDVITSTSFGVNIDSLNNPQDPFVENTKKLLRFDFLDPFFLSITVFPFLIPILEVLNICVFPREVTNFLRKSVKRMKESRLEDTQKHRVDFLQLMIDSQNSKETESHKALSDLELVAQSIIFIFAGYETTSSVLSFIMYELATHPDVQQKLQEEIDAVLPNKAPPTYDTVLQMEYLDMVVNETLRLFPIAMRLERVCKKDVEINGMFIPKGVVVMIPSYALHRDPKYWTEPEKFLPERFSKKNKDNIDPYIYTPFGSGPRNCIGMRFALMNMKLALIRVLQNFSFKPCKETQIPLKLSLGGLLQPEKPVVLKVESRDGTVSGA
Experiment: Cytochrome panel assay with activity outcomes
Conditions: recombinant CYP, pro-luciferin dealkylation, luminescence, p450-cyp3a4; series mostly up to 57.1 µM
On the % scale 0 is the no-effect control and ±100 the full control effect.

| Structure (SMILES) | AC50 | activity, negative = inhibition |
| --- | --- | --- |
| O=C(O)c1cccnc1 | inactive |  |
| CC(C)CCOc1ccc(NC(=O)C2OC3OC(C)(C)OC3C3OC(C)(C)OC23)cc1 (stereo unspecified) |  | -3.7% [at 2.29 µM] (inactive) |
| COC(=O)[C@@]1(Cc2ccc(F)cc2)[C@H]2c3cc(C(=O)N4CCCC4)n(Cc4cccc5ccccc45)c3C[C@H]2CN1C(=O)c1ccccc1 | 2 µM (active) |  |
| O=C(Nc1nnc(C2CC2)s1)c1cc(S(=O)(=O)N2CCN(c3ccccc3)CC2)ccc1Cl | 2 µM (active) |  |
| C[C@@H](N)C(=O)O | inactive |  |
| O=C(Nc1cccc(Cl)c1Cl)c1snnc1-c1ccccc1 | inactive |  |
| O=C(O)[C@@H]1[C@@H]2C[C@@H]3[C@@H](OC(=O)[C@@H]31)[C@H]2Br |  | -5.69% [at 11.4 µM] (inactive) |
| CC1CN(C(NC(=O)C(C)(C)C)C(Cl)(Cl)Cl)CC(C)O1 (stereo unspecified) | inactive |  |
| COc1ccc(-c2ccc(N)[n+](CCCC(=O)O)n2)cc1 | inactive |  |
| O=C(O)c1ccccc1-c1ccccc1C(=O)Nc1ccc2c(c1)Cc1ccccc1-2 |  | -22.9% [at 11.4 µM] (inactive) |
| CCOC(=O)N/N=C1/C[C@@H](O)[C@@H](O)[C@@H]2[C@@H]3C(=O)N(Cc4ccc5c(c4)OCO5)C(=O)[C@H]3CC[C@@H]12 | 3.98 µM (active) |  |
| CCc1cc2c(=O)n(-c3ccccc3)c(=S)[nH]c2s1 | inactive |  |
| COc1ccc2nccc(C(=O)O)c2c1 |  | -4.23% [at 25.6 µM] (inactive) |
| COc1ccc(-n2c(=O)c(-c3ccc(Cl)cc3)nc3cnc(N4CCOCC4)nc32)cc1 | inactive |  |
| COc1ccccc1-c1ccc2ncnc(NCCNC(C)=O)c2c1 | 20 µM (active) |  |
| COc1ccc(OC)c(C2CC(=O)C3=C(C2)NC(=O)CC3c2ccc(O)c(OC)c2)c1 (stereo unspecified) | 8.91 µM (active) |  |
| COc1ccc(N(CC(=O)O)N=O)cc1 |  | -6.51% [at 11.4 µM] (inactive) |
| CCCc1ncc(C[n+]2ccccc2C)c(N)n1 | inactive |  |
| O=S(=O)(NCc1cn2ccsc2n1)c1ccc(Oc2ccccc2)cc1 | 11.2 µM (active) |  |
| CCCC[C@@H]1C[C@H]1C(NC(=O)c1cccnc1)c1ccc(Cl)cc1 (stereo partly specified) | 0.0794 µM (active) |  |
| Cc1cccc(CNc2cc(-c3cccc(NS(C)(=O)=O)c3)ncn2)c1 | 2 µM (active) |  |
| CN(C(=O)c1ccncc1)c1ccccc1 |  | -11.8% [at 11.4 µM] (inactive) |

| Structure (SMILES) | AC50 | activity, negative = inhibition |
| --- | --- | --- |
| CCCC[S@@](=N)(=O)CC[C@@H](N)C(=O)O | inactive |  |
| O=C(O)c1ccccc1C1c2ccccc2Oc2ccccc21 |  | 26.1% [at 11.4 µM] (inactive) |
| O=c1oc2c(CN3CCOCC3)c(O)ccc2c2ccccc12 |  | -4.65% [at 2.29 µM] (inactive) |
| COc1cccc(/C=N/n2c(=S)n(C)c3cc(C)c(C)cc32)c1OC |  | -9.43% [at 2.29 µM] (inactive) |
| COc1ccccc1CCn1c(=O)c(-c2cccc(F)c2)nc2cncnc21 | 3.16 µM (active) |  |
| COc1cc(C(=O)NC(=S)Nc2cccc(-c3cc4ccccc4oc3=O)c2)cc(OC)c1OC | 6.31 µM (active) |  |
| Cc1ccc(-c2csc(C(C#N)=C3CCCC3)n2)cc1 | 20 µM (active) |  |
| CC1(C)OC(=O)C(=CNCC(O)c2ccccc2)C(=O)O1 (stereo unspecified) |  | 20.4% [at 11.4 µM] (inactive) |
| COc1ccc(N2CCC(CNC(=O)Nc3ccc(OC)cc3OC)C2)cc1 (stereo unspecified) | 7.08 µM (active) |  |
| CN(C)CCNc1ccccn1 |  | -5.4% [at 11.4 µM] (inactive) |
| COc1ccc2[nH]cc(CCNc3ccnc(-c4ccccc4C(F)(F)F)n3)c2c1 | 2 µM (active) |  |
| COc1ccc2[nH]cc(CCNc3ncnc4ccc(-c5ccc(C(=O)N(C)C)cc5)cc34)c2c1 | 2.51 µM (active) |  |
| COc1ccc(/C=N/n2c(C)nnc2C)c(OC)c1 | inactive |  |
| CCC(=O)Nc1ncnc2ncn(C(=O)CC)c12 |  | -6.29% [at 11.4 µM] (inactive) |
| C[C@H](CO)NC(=O)[C@H](C)[C@H]1C[C@]1(C)[C@H](NC(=O)OCc1ccccc1)c1ccccc1 | 3.98 µM (active) |  |
| CCCCSc1nnc(-c2ccc(C)cc2)n1C | inactive |  |
| C=C1CC[C@H](O)C/C1=C/C=C1\CCC[C@]2(C)[C@H]1CC[C@H]2[C@@H](C)/C=C\[C@@H](C)C(C)C |  | 17.3% [at 25.6 µM] (inactive) |
| S=c1[nH]nc(C2CCCCC2)n1/N=C/c1cccs1 | 12.6 µM (active) |  |
| CC(C)c1ccc2c(c1)C(c1ccc(N3CCOCC3)cc1)=NNC(c1cccs1)=N2 |  | 9.44% [at 2.29 µM] (inactive) |
| O=C1CSC(c2ccccc2F)N1c1cc(Cl)ccc1O (stereo unspecified) | 25.1 µM (active) |  |
| O=S(=O)(c1cnccc1N1CCN(/N=C/c2ccccc2)CC1)N1CCCCC1 | 0.891 µM (active) |  |
| O=C(CSc1nnc(-c2ccccc2)n1-c1ccccc1)c1cccs1 | 7.08 µM (active) |  |

| Structure (SMILES) | AC50 | activity, negative = inhibition |
| --- | --- | --- |
| O=C(Nc1ncc(Cc2cc(Cl)ccc2Cl)s1)c1ccc([N+](=O)[O-])cc1 | 6.31 µM (active) |  |
| CCN(CC)S(=O)(=O)c1cccc2c(N(C)C)cccc12 | inactive |  |
| COc1ccc2nc(SCC(=O)NN)cc(C)c2c1 | 2.82 µM (active) |  |
| CCCCCn1c(=O)c(C(=O)c2ccccc2)nc2ccccc21 |  | -5.99% [at 2.29 µM] (inactive) |
| COc1ccc(-c2cn3c(C)c(C(=O)NCCN4CCOCC4)sc3n2)cc1 | 12.6 µM (active) |  |
| NS(=O)(=O)c1cc2c(cc1Cl)N[C@@H](CC1CCCC1)NS2(=O)=O | inactive |  |
| O=C1COc2ccccc2CN1 |  | 5.27% [at 2.29 µM] (inactive) |
| N#Cc1c(-c2ccccc2)ccnc1Oc1ccccc1 | inactive |  |
| CC[C@H]1C2=C3C(CC[C@H]4C(OCc5ccc(F)cc5C(F)(F)F)OC[C@](C)([C@@H]34)N(C(=O)OC(C)(C)C)C2)C2COC(=O)OCC21 (stereo partly specified) | 20 µM (active) |  |
| CCCCCCCC/C=C\CCCCCCCC(=O)NCCc1ccc(O)c(O)c1 | 3.16 µM (active) |  |
| CN1CCC2(CC1)CCN(C(=O)c1ccncc1)CC2 | inactive |  |
| Cc1cnc(CNc2nc(-c3ccccc3C(F)(F)F)nc3ccccc23)cn1 | 5.01 µM (active) |  |
| CCCN(CCC)C(=O)[C@@H](CCC(=O)O)NC(=O)c1ccccc1 | inactive |  |
| CCC(C)NCc1ccc(C(=O)OC)o1 (stereo unspecified) | inactive |  |
| O=C(OCn1ncc(Cl)c(Cl)c1=O)c1cccc(C(F)(F)F)c1 | inactive |  |
| CC(C)CNC(=O)c1ccc(COc2ccc(Cl)cc2Cl)o1 | 20 µM (active) |  |
| COc1ccc(-n2c(=O)c(-c3ccc(Cl)cc3)nc3cncnc32)cc1 | 15.8 µM (active) |  |
| Cc1cccc(NC(=O)c2cccc(N3C(=O)C4C5CCC(C5)C4C3=O)c2)c1C (stereo unspecified) | 11.2 µM (active) |  |
| CN(CCc1ccccn1)Cc1ccc(Cl)cc1Cl | 7.94 µM (active) |  |
| O=C(NCCN1CCOCC1)c1nn2c(c1Cl)NC(c1ccccc1)CC2C(F)(F)F (stereo unspecified) | 7.08 µM (active) |  |
| CCOc1ccc(-n2ccnc2SCC(=O)Nc2nnc(CC)s2)cc1 | 14.1 µM (active) |  |
| CCCOc1ccccc1-c1nc2n[nH]nc2c(=O)[nH]1 | inactive |  |
